# From PubChem BioAssay (NCATS)
# A number with no mark means an inactive call. Inconclusive results are not listed. Entries that show only a call come without a potency. The source made the active and inactive calls. Unless noted, calls come from the whole dose curve; as a rule, active = well fitted curve in the direction sought with a large enough effect; inconclusive = small, poorly fitted or top-dose-only effect, or another doubt; inactive = no such curve, though single readings can be large; an effect the other way counts as inactive or inconclusive.
# Key:
# [1] = molecular target: T1, Tyrosine-protein phosphatase non-receptor type substrate 1 (Homo sapiens) + Leukocyte surface antigen CD47 (Homo sapiens) (UniProt P78324+Q08722); assay: CD47-SIRPalpha protein protein interaction - LANCE assay qHTS validation (AID 1347057; active = well fitted curve in the direction sought with a large enough effect in the signal ratio, with a control signal flat, not every such curve was filed as active; the % refers to the signal ratio; note: series mostly up to about 38 µM)
# Procedure, shortened: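 Inhibition of soluble CD47/SIRPalpha ectodomain association by titrated compounds, measured as 665/615 nm time-resolved FRET ratio after sequential 30 min room-temperature incubations.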
# [2] = molecular target: T1, Tyrosine-protein phosphatase non-receptor type substrate 1 (Homo sapiens) + Leukocyte surface antigen CD47 (Homo sapiens); assay: CD47-SIRPalpha protein protein interaction - HTRF assay qHTS validation (AID 1347058; active = well fitted curve in the direction sought with a large enough effect in the signal ratio, not every such curve was filed as active; the % refers to the signal ratio; note: series mostly up to about 38 µM)
# Procedure, shortened: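 Soluble extracellular domains (6His-CD47, Avi-tag-biotinylated SIRPalpha) in PBS pH 7.4 with 0.05% IGEPAL CA-630. Compounds were preincubated 30 min at RT with CD47 and anti-His-Eu, then SIRPalpha and SAV-XL665 were added. TR-FRET 665/615 ratio.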
# [3] = molecular target: T1, Tyrosine-protein phosphatase non-receptor type substrate 1 (Homo sapiens) + Leukocyte surface antigen CD47 (Homo sapiens); assay: CD47-SIRPalpha protein protein interaction - Alpha assay qHTS validation (AID 1347059);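 note: bead proximity luminescence from CD47 binding SIRPalpha after compound preincubation with SIRPalpha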
# Procedure, shortened: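 AlphaScreen signal between CD47-His (12.5 nM) and biotin-SIRPalpha (25 nM) soluble extracellular domains, bead-captured via Ni-NTA and streptavidin. Compounds, in 7-point titrations, met SIRPalpha 30 min before CD47; PBS pH 7.4 with 0.05% IGEPAL.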
# [4] = molecular target: Parathyroid hormone/parathyroid hormone-related peptide receptor (Homo sapiens) (UniProt Q03431); assay: qHTS for PTHR1 Agonists: Optimization Screen against the NCGC LOPAC library (AID 1347079);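 note: GloSensor cAMP luminescence in HEK-293 GP2 cells expressing human PTHR1 with IBMX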
# Procedure, shortened: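 Signal increase flags agonism. GP2 cells, derived from HEK-293, express human PTHR1 and a GloSensor cAMP construct.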
# [5] = qHTS of pediatric cancer cell lines to identify multiple opportunities for drug repurposing: Primary screen for SJ-GBM2 cells (AID 1347091)
# Procedure, shortened: (§1)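 Cell viability, CellTiter-Glo luminescence; 500-1,000 cells/well, 8- or 11-point titration, 48 h compound exposure at 37 degrees C, 5% CO2. Controls: DMSO neutral, bortezomib 2.3 µM final as positive.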
# [6] = qHTS of pediatric cancer cell lines to identify multiple opportunities for drug repurposing: Primary screen for A673 cells (AID 1347092); note: nearly all actives have a fitted effect of over 45% in size
# Procedure, shortened: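 48 h compound exposure, A673, 500-1,000 cells/well, 37 degrees C/5% CO2. MIPE: 11-point, 0.78 nM-46 µM; NPC: 8-point, 0.59 nM-46 µM (final). Readout CellTiter-Glo luminescence after 15 min RT.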
# [7] = qHTS of pediatric cancer cell lines to identify multiple opportunities for drug repurposing: Primary screen for SK-N-MC cells (AID 1347093); note: series mostly up to about 46 µM
# Procedure, shortened: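 Metabolically active cells were quantified by ATP-dependent luminescence (CellTiter-Glo, 15 min at room temperature) following 48 h treatment. Cells had been plated at 500-1,000 per well and settled for 5 h beforehand.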
# [8] = qHTS of pediatric cancer cell lines to identify multiple opportunities for drug repurposing: Primary screen for BT-37 cells (AID 1347094); note: series mostly up to about 57 µM
# Procedure, shortened: (§2)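 Viability was measured as metabolically active cells after 48 hours of treatment, read by CellTiter-Glo luminescence. Compounds were tested at multiple final concentrations, giving concentration-response curves.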
# [9] = qHTS of pediatric cancer cell lines to identify multiple opportunities for drug repurposing: Primary screen for NB-EBc1 cells (AID 1347095)
# Procedure, shortened: as §2
# [10] = qHTS of pediatric cancer cell lines to identify multiple opportunities for drug repurposing: Primary screen for U-2 OS cells (AID 1347096); note: nearly all actives have a fitted effect of over 50% in size
# Procedure, shortened: (§3)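 Cells (500-1,000/well) rested 5 h, then received compounds for 48 h; metabolically active cells were measured by CellTiter-Glo luminescence. Final concentrations spanned up to 46 µM (MIPE, 11-point) or 0.59 nM-46 µM (NPC, 8-point) in primary screens, 11-point in follow-ups.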
# [11] = qHTS of pediatric cancer cell lines to identify multiple opportunities for drug repurposing: Primary screen for Saos-2 cells (AID 1347097); note: nearly all actives have a fitted effect of over 40% in size; note: potency is the fitted concentration of half-maximal effect
# Procedure, shortened: as §2
# [12] = qHTS of pediatric cancer cell lines to identify multiple opportunities for drug repurposing: Primary screen for SK-N-SH cells (AID 1347098); note: nearly all actives have a fitted effect of over 65% in size; note: potency is the fitted concentration of half-maximal effect
# Procedure, shortened: as §3
# [13] = qHTS of pediatric cancer cell lines to identify multiple opportunities for drug repurposing: Primary screen for NB1643 cells (AID 1347099); note: nearly all actives have a fitted effect of over 50% in size
# Procedure, shortened: as §2
# [14] = qHTS of pediatric cancer cell lines to identify multiple opportunities for drug repurposing: Primary screen for LAN-5 cells (AID 1347100)
# Procedure, shortened: as §3
# [15] = qHTS of pediatric cancer cell lines to identify multiple opportunities for drug repurposing: Primary screen for BT-12 cells (AID 1347101); note: nearly all actives have a fitted effect of over 25% in size
# Procedure, shortened: as §3
# [16] = qHTS of pediatric cancer cell lines to identify multiple opportunities for drug repurposing: Primary screen for Rh18 cells (AID 1347102); note: nearly all actives have a fitted effect of over 65% in size
# Procedure, shortened: as §3
# [17] = qHTS of pediatric cancer cell lines to identify multiple opportunities for drug repurposing: Primary screen for OHS-50 cells (AID 1347103); note: nearly all actives have a fitted effect of over 40% in size; note: potency is the fitted concentration of half-maximal effect
# Procedure, shortened: as §3
# [18] = qHTS of pediatric cancer cell lines to identify multiple opportunities for drug repurposing: Primary screen for RD cells (AID 1347104); note: nearly all actives have a fitted effect of over 55% in size
# Procedure, shortened: as §2
# [19] = qHTS of pediatric cancer cell lines to identify multiple opportunities for drug repurposing: Primary screen for TC32 cells (AID 1347089); note: nearly all actives have a fitted effect of over 60% in size
# Procedure, shortened: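 In the primary qHTS, MIPE compounds were tested at 11 concentrations (0.78 nM to 46 µM) and NPC compounds at 8 (0.59 nM to 46 µM) on TC32 cells for 48 h. CellTiter-Glo luminescence gave viability.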
# [20] = qHTS of pediatric cancer cell lines to identify multiple opportunities for drug repurposing: Primary screen for DAOY cells (AID 1347090); note: series mostly up to about 46 µM; nearly all actives have a fitted effect of over 55% in size
# Procedure, shortened: as §1
# T1 sequence (P78324 whole entry, looked up, the tested form may be a part): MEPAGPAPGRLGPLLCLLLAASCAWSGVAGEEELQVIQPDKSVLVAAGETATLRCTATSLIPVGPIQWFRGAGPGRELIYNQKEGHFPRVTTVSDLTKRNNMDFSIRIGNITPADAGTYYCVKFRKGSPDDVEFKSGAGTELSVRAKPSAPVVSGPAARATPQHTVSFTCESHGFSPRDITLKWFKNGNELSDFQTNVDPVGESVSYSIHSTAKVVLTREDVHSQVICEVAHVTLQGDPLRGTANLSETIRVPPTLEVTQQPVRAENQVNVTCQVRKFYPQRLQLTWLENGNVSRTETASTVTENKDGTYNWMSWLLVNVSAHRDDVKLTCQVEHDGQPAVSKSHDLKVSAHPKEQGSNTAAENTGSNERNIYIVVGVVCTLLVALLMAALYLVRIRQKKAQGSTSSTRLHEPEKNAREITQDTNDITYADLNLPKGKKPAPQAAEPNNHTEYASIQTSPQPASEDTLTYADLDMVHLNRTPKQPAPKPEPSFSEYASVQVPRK
# T1 sequence (Q08722 whole entry, looked up, the tested form may be a part): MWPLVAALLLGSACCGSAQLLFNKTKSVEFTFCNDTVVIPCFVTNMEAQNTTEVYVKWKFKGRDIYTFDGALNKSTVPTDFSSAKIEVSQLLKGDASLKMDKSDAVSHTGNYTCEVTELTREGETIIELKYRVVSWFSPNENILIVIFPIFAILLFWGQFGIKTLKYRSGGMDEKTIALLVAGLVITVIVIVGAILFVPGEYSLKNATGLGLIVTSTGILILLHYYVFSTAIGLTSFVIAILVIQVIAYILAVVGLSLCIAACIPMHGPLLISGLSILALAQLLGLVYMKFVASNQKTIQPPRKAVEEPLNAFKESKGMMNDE
# Sequence of Parathyroid hormone/parathyroid hormone-related peptide receptor (Homo sapiens) (Q03431 whole entry, looked up): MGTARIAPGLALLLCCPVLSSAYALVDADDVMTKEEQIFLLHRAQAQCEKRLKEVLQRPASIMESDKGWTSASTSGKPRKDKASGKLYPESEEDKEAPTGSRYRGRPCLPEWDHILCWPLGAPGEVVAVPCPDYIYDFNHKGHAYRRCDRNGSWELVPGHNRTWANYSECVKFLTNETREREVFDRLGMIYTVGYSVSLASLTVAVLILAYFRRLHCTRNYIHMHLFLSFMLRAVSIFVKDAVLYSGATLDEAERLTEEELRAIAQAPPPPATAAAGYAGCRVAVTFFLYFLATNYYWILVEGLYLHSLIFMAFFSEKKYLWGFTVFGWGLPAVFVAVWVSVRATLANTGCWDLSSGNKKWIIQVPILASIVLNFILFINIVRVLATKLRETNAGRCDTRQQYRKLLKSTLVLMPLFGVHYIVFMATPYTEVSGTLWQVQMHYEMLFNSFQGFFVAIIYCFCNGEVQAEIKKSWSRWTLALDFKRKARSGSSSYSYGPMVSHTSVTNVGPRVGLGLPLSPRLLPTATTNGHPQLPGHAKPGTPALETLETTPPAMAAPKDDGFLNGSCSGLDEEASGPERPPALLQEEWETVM
Structure (SMILES),outcome [1],outcome [2],Potency [3],outcome [4],Potency [5],Potency [6],Potency [7],Potency [8],Potency [9],Potency [10],Potency [11],Potency [12],Potency [13],Potency [14],Potency [15],Potency [16],Potency [17],Potency [18],Potency [19],Potency [20]
c1cnc(N2CCN(Cc3ccc4c(c3)OCO4)CC2)nc1,inactive,inactive,inactive,inactive,inactive,inactive,inactive,inactive,inactive,inactive,inactive,inactive,inactive,inactive,inactive,inactive,inactive,inactive,–,–
C[C@]12CCC(=O)C=C1CC[C@@H]1[C@@H]2C(=O)C[C@@]2(C)[C@H]1CC[C@]2(O)C(=O)CO,inactive,inactive,inactive,inactive,inactive,inactive,inactive,inactive,inactive,inactive,inactive,inactive,inactive,inactive,inactive,–,inactive,inactive,–,–
CCCOc1ccccc1-c1nc2n[nH]nc2c(=O)[nH]1,inactive,inactive,inactive,inactive,inactive,inactive,inactive,inactive,inactive,inactive,inactive,inactive,inactive,inactive,inactive,inactive,inactive,inactive,inactive,–
CCCCNc1c(C(=O)OCC)c(C)nc2c1cnn2CC,inactive,inactive,inactive,inactive,inactive,–,–,inactive,inactive,inactive,26.6 µM (active),–,inactive,–,inactive,inactive,34.7 µM (active),inactive,inactive,–
CCN(Cc1ccncc1)C(=O)C(CO)c1ccccc1 (stereo not given),inactive,inactive,inactive,inactive,inactive,inactive,–,inactive,inactive,inactive,inactive,inactive,inactive,inactive,inactive,inactive,inactive,inactive,–,inactive
COc1cc(C(=O)OCCCN2CCCN(CCCOC(=O)c3cc(OC)c(OC)c(OC)c3)CC2)cc(OC)c1OC,inactive,inactive,inactive,inactive,–,–,inactive,–,inactive,inactive,inactive,inactive,inactive,–,–,–,–,–,–,inactive
CC(=O)Nc1nnc(S(N)(=O)=O)s1,inactive,inactive,inactive,inactive,inactive,inactive,inactive,inactive,inactive,inactive,–,inactive,inactive,inactive,inactive,–,inactive,inactive,–,inactive
O=C(O)CP(=O)(O)O,inactive,inactive,inactive,inactive,inactive,inactive,inactive,inactive,inactive,inactive,inactive,–,inactive,inactive,inactive,inactive,inactive,inactive,–,–
COc1ccc(CCN(C)CCCC(C#N)(c2cc(OC)c(OC)c(OC)c2)C(C)C)cc1OC (stereo not given),inactive,inactive,inactive,inactive,inactive,inactive,inactive,inactive,inactive,inactive,inactive,inactive,inactive,inactive,–,inactive,–,inactive,–,–
COc1cc(Cc2cnc(N)nc2N)cc(OC)c1OC,inactive,inactive,inactive,inactive,inactive,inactive,–,inactive,inactive,inactive,inactive,inactive,inactive,inactive,inactive,–,inactive,inactive,inactive,–
CN(C)CCCN1c2ccccc2Sc2ccccc21,inactive,inactive,inactive,inactive,–,–,inactive,–,–,inactive,–,–,inactive,inactive,–,–,17.4 µM (active),–,–,inactive
CCCNC(C)C(=O)Nc1ccccc1C (stereo not given),inactive,inactive,inactive,inactive,inactive,inactive,inactive,inactive,inactive,inactive,inactive,inactive,inactive,inactive,–,–,inactive,inactive,inactive,–
CCC(=O)c1ccc2c(c1)N(CCCN(C)C)c1ccccc1S2,inactive,–,inactive,inactive,–,–,–,–,inactive,inactive,–,34.4 µM (active),inactive,–,–,–,30.9 µM (active),–,–,–
CN(C)CC/C=C1\c2ccccc2COc2ccccc21,inactive,–,inactive,inactive,inactive,–,inactive,inactive,inactive,inactive,–,–,inactive,inactive,–,–,–,–,inactive,inactive
C[C@@H](O)[C@H]1C(=O)N2C(C(=O)O)=C(SCCN=CN)C[C@H]12,–,inactive,inactive,inactive,inactive,inactive,inactive,inactive,inactive,inactive,–,inactive,inactive,inactive,inactive,inactive,inactive,inactive,inactive,inactive
